PubChem BioAssay (Tox21)
Several values for one entry are separate records, joined by “and”; a condition that tells them apart may be missing. Identical values can stand only once. Results filed as inconclusive are left out. Entries that show only a call come without a potency. More than one record can exist for a structure, and the calls need not agree. Activity calls are given as the source filed them. Unless noted, the call rests on the fitted dose curve; in most records, active means well fitted curve in the direction sought with a large enough effect in the repeat runs; inconclusive means weak or mixed curves; inactive means no such curve, though single readings can be large; an effect the other way counts as inactive or inconclusive.

Assays:
[1] = qHTS assay to identify small molecule agonists of the sonic hedgehog signaling (Shh) pathway (AID 1259368; calls by dose curve;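 further: NIH/3T3-derived 3T3Gli1-Luc cells carrying a stable Gli1-driven firefly luciferase reporter; series mostly up to about 92 µM; nearly all actives have a fitted effect of over 15% in size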)
Summary of the method: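 Cells of a mouse NIH/3T3 clone stably expressing luciferase under the Gli1 transcriptional response element are exposed to test chemicals for 24 hr at 37 C. Pathway activation is detected as a rise in luminescence.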

[2] = qHTS assay to identify small molecule antagonists of the sonic hedgehog signaling (Shh) pathway (AID 1259369; calls by dose curve; further: nearly all actives have a fitted effect of over 45% in size; further: potency means the concentration at half of the fitted maximal effect)
Summary of the method: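 Cells are plated and held 4hr at 37 C, compounds (DMSO) are pinned in, conditioned medium is added to stimulate the pathway, and after 24hr luciferase reagent is added for 30min before luminescence is read.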

[3] = biological target: Estrogen receptor beta (Homo sapiens) (UniProt Q92731); assay: qHTS assay to identify small molecule agonists of the estrogen receptor beta (ER-beta) signaling pathway (AID 1259377; active means well fitted activation curve with a large enough effect in the signal ratio in the repeat runs, not every such curve was filed as active; the % refers to the signal ratio; further: potency means the concentration at half of the fitted maximal effect)
Summary of the method: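 ER-beta-UAS-bla HEK293T cells in medium with 2% charcoal-stripped FBS were exposed to compounds for 16 h at 37C. Beta-lactamase reporter activity was read as fluorescence after 2 h with LiveBLAzer B/G FRET substrate at room temperature.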

[4] = biological target: Estrogen receptor beta (Homo sapiens) (UniProt Q92731); assay: qHTS assay to identify small molecule antagonists of the estrogen receptor beta (ER-beta) signaling pathway (AID 1259378; active means well fitted inhibition curve with a large enough effect in the signal ratio in the repeat runs, not every such curve was filed as active; the % refers to the signal ratio)
Summary of the method: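 Antagonist mode: compounds added to beta-lactamase reporter HEK293T ER-beta-UAS cells stimulated with E2 (1nM final), 16 hr at 37C. LiveBLAzer B/G FRET substrate, 2 hours room temperature, fluorescence read-out.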

[5] = qHTS assay to identify small molecule agonists of the androgen receptor (AR) signaling pathway in the presence of an antagonist - cell viability counter screen (AID 1259379);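 further: MDA-kb2 human breast cancer cells carrying an MMTV luciferase reporter; series mostly up to about 92 µM; nearly all actives have a fitted effect of over 25% in size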
Summary of the method: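 Cytotoxicity is assessed by CellTiter-Fluor in MDA-kb2 cells carrying an MMTV-driven luciferase reporter. Cells receive 3.0uM nilutamide plus compounds at 15 concentrations and incubate 16 hr at 37C without CO2 before fluorescence reading.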

[6] = qHTS assay to identify small molecule agonists of the estrogen receptor beta (ER-beta) signaling pathway - cell viability counter screen (AID 1259380); further: nearly all actives have a fitted effect of over 30% in size; further: potency means the concentration at half of the fitted maximal effect
Summary of the method: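 Cytotoxicity is measured in parallel with the reporter screen: after 16 hr compound exposure at 37C and a 2 hr LiveBLAzer step, CellTiter-Glo is added to the same ER-beta-UAS-bla HEK293T wells and luminescence read after 30 min.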

[7] = qHTS assay to identify small molecule antagonists of the estrogen receptor beta (ER-beta) signaling pathway - cell viability counter screen (AID 1259382);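 further: HEK293T cells carrying ER-beta-UAS-bla reporter stimulated with estradiol; series mostly up to about 92 µM; nearly all actives have a fitted effect of over 55% in size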
Summary of the method: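 Cytotoxicity counter screen multiplexed with the beta-lactamase antagonist assay: GripTite HEK293T ER-beta-bla cells were treated 16 hr with test chemicals in the presence of 1nM 17-beta-estradiol, and viability was measured by CellTiter-Glo.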

[8] = biological target: Estrogen receptor (Homo sapiens) (UniProt P03372); assay: qHTS assay to identify small molecule agonists of the estrogen receptor alpha (ER-alpha) signaling pathway in the presence of an antagonist (AID 1259383; calls by dose curve; further: top concentration of the series differs between compounds; nearly all actives have a fitted effect of over 15% in size)
Summary of the method: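 Agonist-mode confirmation in the presence of the ER antagonist ICI-182,780 at 10.0nM final. Breast-derived VM7Luc4E2 reporter cells were exposed to compounds for 22hr, and ERE-driven luciferase was quantified by luminescence.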

[9] = qHTS assay to identify small molecule agonists or antagonists of the thyroid stimulating hormone receptor (TSHR) signaling pathway - wild type cell line counter screen (AID 1259384; calls by dose curve)
Summary of the method: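 Counter screen in untransfected Hek293: compounds (15-point titration, triplicate) plus phosphodiesterase inhibitor Ro20-1724 added after 18 h plating; 30 min RT. Intracellular cAMP via competitive d2/cryptate immunoassay, 1 h incubation.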

[10] = biological target: Thyrotropin receptor (Homo sapiens) (UniProt P16473); assay: qHTS assay to identify small molecule antagonists of the thyroid stimulating hormone receptor (TSHR) signaling pathway (AID 1259385; calls by dose curve; further: nearly all actives have a fitted effect of over 20% in size)
Summary of the method: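 Antagonist mode: compound-treated TSHR-expressing HEK293 cells were stimulated with 1.5 ng/mL TSH (final) in presence of Ro20-1724 for 30 min at RT. HTRF cAMP detection after 1 h; each compound tested at 15 concentrations, triplicate.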

[11] = qHTS assay to identify small molecule agonists of the estrogen receptor alpha (ER-alpha) signaling pathway in the presence of an antagonist - cell viability counter screen (AID 1259386);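 further: series mostly up to about 92 µM; cells exposed to compounds for 22 h at 37 °C before the viability read; nearly all actives have a fitted effect of over 30% in size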
Summary of the method: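 Cytotoxicity was measured in parallel with the ERE-luciferase agonist screen, in the same wells. The cells were VM7Luc4E2, which endogenously express ER-alpha, and treatment was with compounds plus 10.0nM ICI-182,780 for 22hr.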

[12] = biological target: Progesterone receptor (Homo sapiens) (UniProt P06401); assay: qHTS assay to identify small molecule agonists of the progesterone receptor (PR) signaling pathway (AID 1346784; calls by dose curve; further: nearly all actives have a fitted effect of over 30% in size)
Summary of the method: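 PR-UAS-bla HEK 293T cells (beta-lactamase reporter under UAS) in 2% charcoal-stripped FBS, dosed with 23 nL compound after 6 hr, incubated 16hr at 37C. LiveBLAzer B/G FRET substrate added, fluorescence read after 2 hours.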

[13] = biological target: Progesterone receptor (Homo sapiens) (UniProt P06401); assay: qHTS assay to identify small molecule antagonists of the progesterone receptor (PR) signaling pathway (AID 1346795; active means well fitted inhibition curve with a large enough effect in the signal ratio in the repeat runs, not every such curve was filed as active; the % refers to the signal ratio)
Summary of the method: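 PR-UAS-bla HEK293T cells with beta-lactamase reporter under UAS control, in 2% charcoal-stripped FBS, treated with compounds plus 1 nM promegestone (R5020, final) for 16 hr at 37C. Read-out: FRET beta-lactamase substrate fluorescence after 2 hr at room temperature.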

[14] = qHTS assay to identify small molecule antagonists of the progesterone receptor (PR) signaling pathway - cell viability counter screen (AID 1346798); further: series mostly up to about 92 µM; nearly all actives have a fitted effect of over 50% in size
Summary of the method: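 PR-UAS-bla HEK293T cells, 3,000/well in 2% charcoal-stripped FBS medium, dosed with compounds plus R5020 agonist and incubated 16 h at 37C. Viability then measured in the same wells by CellTiter-Glo luminescence after 30 min at RT.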

[15] = qHTS assay to identify small molecule agonists of the progesterone receptor (PR) signaling pathway - cell viability counter screen (AID 1346799; calls by dose curve; further: nearly all actives have a fitted effect of over 45% in size)
Summary of the method: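 Counter screen in the PR-UAS-bla HEK293T wells (2% charcoal-stripped FBS, 16 h compound exposure at 37 C) after the bla read. CellTiter-Glo added, 30 min at room temperature, luminescence read as cell viability.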

[16] = qHTS assay to identify small molecule antagonists of the TGF-beta/Smad signaling pathway - cell viability counter screen (AID 1346824); further: nearly all actives have a fitted effect of over 50% in size
Summary of the method: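 Cytotoxicity counter-screen run in the same wells as the beta-lactamase Smad reporter read: CellTiter-Glo luminescence after 30 min at room temperature. HEK 293T SBE-bla cells had 5 hr compound exposure at 37 C with TGF-beta1 (0.25 ng/mL stock).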

[17] = qHTS assay to identify small molecule agonists of the TGF-beta/Smad signaling pathway - cell viability counter screen (AID 1346829); further: nearly all actives have a fitted effect of over 45% in size; further: potency means the concentration at half of the fitted maximal effect
Summary of the method: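 Luminescence from CellTiter-Glo, read after a 30 min room-temperature incubation, gives cell viability of SBE-bla HEK 293T cells treated 5 hr with compounds at 37 C.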

[18] = qHTS assay to identify small molecule agonists of the TGF-beta/Smad signaling pathway (AID 1346859; active means well fitted activation curve with a large enough effect in the signal ratio in the repeat runs, not every such curve was filed as active; the % refers to the signal ratio; further: series mostly up to about 77 µM)
Summary of the method: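 SBE-bla HEK293T cells plated overnight, then compound exposure for 5 h at 37 C. Beta-lactamase reporter read with LiveBLAzer B/G FRET substrate after 2 h at room temperature, fluorescence at 405 nm excitation, 460/530 nm emission.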

[19] = biological target: Thyrotropin-releasing hormone receptor (Homo sapiens) (UniProt P34981); assay: qHTS assay to identify small molecule antagonists of the thyrotropin-releasing hormone receptor (TRHR) signaling pathway (AID 1346877; active means well fitted inhibition curve with a large enough effect in the repeat runs, not every such curve was filed as active; further: series mostly up to about 51 µM)
Summary of the method: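 Antagonism is measured as suppression of the calcium response to 1 nM TRH in TRHR-HEK293 cells that have been dye-loaded for 2 h at 37 °C after overnight plating. Each compound is tested at 15 concentrations in triplicate.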

[20] = biological target: Androgen receptor (Homo sapiens) (UniProt P10275); assay: qHTS assay to identify small molecule agonists of the androgen receptor (AR) signaling pathway in the presence of an antagonist (AID 1259381; calls by dose curve; further: nearly all actives have a fitted effect of over 15% in size)
Summary of the method: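 Agonist-mode confirmation screen: human MDA-kb2 cells stably expressing luciferase under an MMTV promoter bearing AR and GR response elements, co-treated with 3.0uM nilutamide (final). Luminescence measured after 16hr compound incubation.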

Chain of Androgen receptor (Homo sapiens) (P10275 whole entry, looked up): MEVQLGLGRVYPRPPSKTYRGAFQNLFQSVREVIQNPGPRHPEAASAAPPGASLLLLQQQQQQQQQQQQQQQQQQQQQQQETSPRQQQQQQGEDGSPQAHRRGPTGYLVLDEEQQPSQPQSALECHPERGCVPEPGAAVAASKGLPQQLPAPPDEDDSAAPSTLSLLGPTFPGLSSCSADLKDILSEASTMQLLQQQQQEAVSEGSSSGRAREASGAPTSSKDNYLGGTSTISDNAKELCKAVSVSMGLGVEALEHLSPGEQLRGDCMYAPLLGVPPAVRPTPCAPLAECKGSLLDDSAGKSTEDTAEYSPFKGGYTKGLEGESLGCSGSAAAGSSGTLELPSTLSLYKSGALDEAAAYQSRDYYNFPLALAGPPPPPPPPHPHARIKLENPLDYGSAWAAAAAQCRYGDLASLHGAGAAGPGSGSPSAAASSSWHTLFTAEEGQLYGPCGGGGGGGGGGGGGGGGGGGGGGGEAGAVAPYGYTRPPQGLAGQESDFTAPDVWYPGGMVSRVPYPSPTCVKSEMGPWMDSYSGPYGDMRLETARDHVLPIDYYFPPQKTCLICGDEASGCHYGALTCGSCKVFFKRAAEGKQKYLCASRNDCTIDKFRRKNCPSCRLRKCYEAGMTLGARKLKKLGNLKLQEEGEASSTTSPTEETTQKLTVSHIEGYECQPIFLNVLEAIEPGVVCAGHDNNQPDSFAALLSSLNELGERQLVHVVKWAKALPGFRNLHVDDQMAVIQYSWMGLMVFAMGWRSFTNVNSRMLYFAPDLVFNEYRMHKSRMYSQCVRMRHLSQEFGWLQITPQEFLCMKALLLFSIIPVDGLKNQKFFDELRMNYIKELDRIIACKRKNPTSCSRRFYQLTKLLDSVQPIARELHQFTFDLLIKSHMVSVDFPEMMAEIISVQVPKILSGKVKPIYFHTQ
Chain of Estrogen receptor beta (Homo sapiens) (Q92731 whole entry, looked up): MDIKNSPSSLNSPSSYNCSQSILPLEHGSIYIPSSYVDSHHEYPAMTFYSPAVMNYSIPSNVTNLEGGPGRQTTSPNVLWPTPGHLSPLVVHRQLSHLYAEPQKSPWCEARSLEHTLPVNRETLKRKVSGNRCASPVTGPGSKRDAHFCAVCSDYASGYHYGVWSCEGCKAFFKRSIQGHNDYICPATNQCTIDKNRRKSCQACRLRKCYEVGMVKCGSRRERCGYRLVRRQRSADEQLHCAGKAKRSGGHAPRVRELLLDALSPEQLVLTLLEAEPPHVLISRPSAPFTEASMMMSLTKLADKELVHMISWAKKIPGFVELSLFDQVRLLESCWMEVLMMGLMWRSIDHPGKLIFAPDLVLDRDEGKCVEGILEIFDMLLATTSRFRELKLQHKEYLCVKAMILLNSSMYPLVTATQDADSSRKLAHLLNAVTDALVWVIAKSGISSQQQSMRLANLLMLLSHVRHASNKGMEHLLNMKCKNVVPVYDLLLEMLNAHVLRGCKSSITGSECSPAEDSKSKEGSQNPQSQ
Chain of Progesterone receptor (Homo sapiens) (P06401 whole entry, looked up): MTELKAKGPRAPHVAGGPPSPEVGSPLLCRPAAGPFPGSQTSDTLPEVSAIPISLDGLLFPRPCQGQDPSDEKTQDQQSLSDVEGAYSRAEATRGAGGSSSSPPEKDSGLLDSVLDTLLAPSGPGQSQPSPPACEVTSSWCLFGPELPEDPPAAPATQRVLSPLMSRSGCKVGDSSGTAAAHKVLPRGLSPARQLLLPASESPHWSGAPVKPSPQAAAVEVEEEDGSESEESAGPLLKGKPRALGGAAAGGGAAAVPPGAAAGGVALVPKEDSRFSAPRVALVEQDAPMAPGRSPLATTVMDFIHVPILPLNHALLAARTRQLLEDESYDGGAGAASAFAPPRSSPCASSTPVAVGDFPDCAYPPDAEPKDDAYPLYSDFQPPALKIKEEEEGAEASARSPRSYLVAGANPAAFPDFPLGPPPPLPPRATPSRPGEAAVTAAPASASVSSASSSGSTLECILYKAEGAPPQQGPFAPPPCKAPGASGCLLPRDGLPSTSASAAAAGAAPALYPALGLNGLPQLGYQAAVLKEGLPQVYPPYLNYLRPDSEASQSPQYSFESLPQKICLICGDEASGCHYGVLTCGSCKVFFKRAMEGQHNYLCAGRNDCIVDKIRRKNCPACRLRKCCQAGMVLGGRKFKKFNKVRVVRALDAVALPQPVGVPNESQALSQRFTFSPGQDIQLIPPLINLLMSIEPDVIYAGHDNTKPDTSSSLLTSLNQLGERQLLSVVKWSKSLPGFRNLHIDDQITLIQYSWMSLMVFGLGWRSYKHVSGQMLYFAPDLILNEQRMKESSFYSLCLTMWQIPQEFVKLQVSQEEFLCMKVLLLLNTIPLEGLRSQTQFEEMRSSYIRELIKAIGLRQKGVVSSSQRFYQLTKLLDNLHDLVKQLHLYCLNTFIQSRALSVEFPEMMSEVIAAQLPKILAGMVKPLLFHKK
Chain of Thyrotropin-releasing hormone receptor (Homo sapiens) (P34981 whole entry, looked up): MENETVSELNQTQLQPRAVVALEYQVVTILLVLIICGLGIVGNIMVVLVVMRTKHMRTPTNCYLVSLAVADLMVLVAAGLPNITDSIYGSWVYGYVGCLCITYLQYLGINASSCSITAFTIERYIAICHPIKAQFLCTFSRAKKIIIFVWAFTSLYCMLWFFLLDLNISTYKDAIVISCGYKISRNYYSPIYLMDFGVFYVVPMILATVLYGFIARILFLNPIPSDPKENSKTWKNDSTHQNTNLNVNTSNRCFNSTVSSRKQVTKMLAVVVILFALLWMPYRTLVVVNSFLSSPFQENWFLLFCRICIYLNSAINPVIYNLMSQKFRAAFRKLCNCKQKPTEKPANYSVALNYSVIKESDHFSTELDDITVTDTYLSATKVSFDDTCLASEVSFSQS
Chain of Thyrotropin receptor (Homo sapiens) (P16473 whole entry, looked up): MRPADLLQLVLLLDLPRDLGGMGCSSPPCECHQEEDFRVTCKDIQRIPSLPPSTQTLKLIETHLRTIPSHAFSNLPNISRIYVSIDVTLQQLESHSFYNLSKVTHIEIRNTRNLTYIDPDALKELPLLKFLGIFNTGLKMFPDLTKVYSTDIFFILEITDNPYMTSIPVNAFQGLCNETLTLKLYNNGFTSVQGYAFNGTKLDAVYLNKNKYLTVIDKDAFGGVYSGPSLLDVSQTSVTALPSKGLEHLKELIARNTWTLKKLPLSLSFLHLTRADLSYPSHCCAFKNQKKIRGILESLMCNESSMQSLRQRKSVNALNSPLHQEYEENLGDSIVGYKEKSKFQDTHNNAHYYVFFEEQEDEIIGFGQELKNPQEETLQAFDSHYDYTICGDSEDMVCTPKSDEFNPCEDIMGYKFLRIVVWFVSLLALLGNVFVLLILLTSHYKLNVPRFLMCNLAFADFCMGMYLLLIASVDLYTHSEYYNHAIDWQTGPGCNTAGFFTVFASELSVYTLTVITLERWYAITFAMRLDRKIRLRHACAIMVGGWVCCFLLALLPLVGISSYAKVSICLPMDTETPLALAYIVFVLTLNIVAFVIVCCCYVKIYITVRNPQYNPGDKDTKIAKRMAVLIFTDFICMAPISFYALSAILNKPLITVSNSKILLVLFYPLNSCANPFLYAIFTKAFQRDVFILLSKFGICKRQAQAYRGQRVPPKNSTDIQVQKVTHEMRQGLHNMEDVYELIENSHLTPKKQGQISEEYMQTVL
Chain of Estrogen receptor (Homo sapiens) (P03372 whole entry, looked up): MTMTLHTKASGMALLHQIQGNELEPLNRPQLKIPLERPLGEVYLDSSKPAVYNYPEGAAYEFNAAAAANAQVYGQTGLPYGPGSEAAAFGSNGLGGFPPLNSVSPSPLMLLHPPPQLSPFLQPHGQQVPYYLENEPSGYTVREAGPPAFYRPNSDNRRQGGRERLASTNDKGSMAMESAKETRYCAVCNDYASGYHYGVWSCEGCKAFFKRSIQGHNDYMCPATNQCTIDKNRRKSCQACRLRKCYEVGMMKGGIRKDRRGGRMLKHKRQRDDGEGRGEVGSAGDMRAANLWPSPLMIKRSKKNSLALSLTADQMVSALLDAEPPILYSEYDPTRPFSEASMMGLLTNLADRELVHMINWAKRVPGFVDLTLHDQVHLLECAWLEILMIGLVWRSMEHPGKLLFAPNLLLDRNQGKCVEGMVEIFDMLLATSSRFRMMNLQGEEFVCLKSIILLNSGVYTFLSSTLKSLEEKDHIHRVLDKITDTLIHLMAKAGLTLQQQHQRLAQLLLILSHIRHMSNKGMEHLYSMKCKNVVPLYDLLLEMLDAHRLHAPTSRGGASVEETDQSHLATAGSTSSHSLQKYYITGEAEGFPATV

Row | Compound | outcome [1] | Potency [2] | Potency [3] | outcome [4] | Potency [5] | Potency [6] | outcome [7] | outcome [8] | outcome [9] | outcome [10] | Potency [11] | Potency [12] | Potency [13] | Potency [14] | outcome [15] | Potency [16] | Potency [17] | outcome [18] | outcome [19] | outcome [20]
1 | O=C(O)COc1ccccc1 | inactive | inactive | inactive | inactive | inactive | inactive | inactive | inactive | inactive | inactive | inactive | inactive | inactive | inactive | inactive | inactive | inactive | inactive | inactive | 
2 | CNCC(O)c1ccc(O)cc1 (centres undefined) | inactive | inactive | inactive | inactive | inactive | inactive | inactive | inactive | inactive | inactive | inactive | inactive | inactive | inactive | inactive | inactive | inactive | inactive | inactive | 
3 | Cc1cccc(C)c1NC(=O)CN1CCCC1=O | inactive | inactive | inactive | inactive | inactive | inactive | inactive | inactive |  |  | inactive | inactive | inactive | inactive | inactive | inactive | inactive | inactive | inactive | 
4 | CNC(=O)O/N=C/C(C)(C)S(C)=O (centres undefined) | inactive | 39.1 µM (active) and inactive | inactive | inactive | inactive | inactive | inactive | inactive | inactive | inactive | inactive | inactive | inactive | inactive | inactive |  | 24.9 µM (active) and inactive | inactive | inactive | 
5 | CCOC(=O)CC(SP(=O)(OC)OC)C(=O)OCC (centres undefined) | inactive | inactive | inactive | inactive | inactive | inactive | inactive |  | inactive | inactive | inactive | inactive | inactive | inactive | inactive | inactive | inactive | inactive | inactive | 
6 | O=C(O)C1C(C(=O)O)C2(Cl)C(Cl)=C(Cl)C1(Cl)C2(Cl)Cl (centres undefined) | inactive | inactive | inactive | inactive | inactive | inactive | inactive | inactive | inactive | inactive | inactive | inactive | inactive | inactive | inactive | inactive | inactive | inactive |  | 
7 | C=CC(=O)OCCCCCC(C)C | inactive | inactive | inactive | inactive | inactive | inactive | inactive | inactive | inactive | inactive | inactive | inactive | inactive | inactive | inactive | inactive | inactive | inactive | inactive | inactive
8 | CSc1nnc(C(C)(C)C)c(=O)n1N | inactive | inactive | inactive | inactive | inactive | inactive | inactive |  | inactive | inactive | inactive | inactive | inactive | inactive | inactive | inactive | inactive | inactive | inactive | 
9 | CC12CC1(C)C(=O)N(c1cc(Cl)cc(Cl)c1)C2=O (centres undefined) | inactive | inactive | inactive | inactive | inactive | inactive | inactive |  |  |  | inactive | inactive |  | inactive | inactive | inactive | inactive | inactive | inactive | inactive
10 | OCc1ccco1 | inactive | inactive | inactive | inactive | inactive | inactive | inactive | inactive | inactive | inactive | inactive | inactive | inactive | inactive | inactive | inactive | inactive | inactive | inactive | 
11 | COC(C)(C)CCCC(C)C/C=C/C(C)=C/C(=O)OC(C)C (centres undefined) | inactive | inactive | inactive | inactive | inactive | inactive | inactive |  | inactive | inactive | inactive | inactive | inactive | inactive | inactive | inactive | inactive | inactive | inactive | inactive
12 | CNC(=O)O/N=C/C(C)(C)S(C)(=O)=O | inactive | inactive | inactive | inactive | inactive | inactive | inactive | inactive |  |  | inactive | inactive | inactive | inactive | inactive | inactive | inactive | inactive | inactive | inactive
13 | CC(=O)C1CCOC1=O (centres undefined) | inactive | inactive | inactive | inactive | inactive | inactive | inactive |  | inactive | inactive | inactive | inactive | inactive | inactive | inactive | inactive | inactive | inactive |  | 
14 | O=[N+]([O-])c1cc([As](=O)(O)O)ccc1O | inactive | inactive | inactive | inactive | inactive | inactive | inactive | inactive | inactive | inactive |  | inactive | inactive | inactive | inactive | inactive | inactive | inactive | inactive | 
15 | C[C@]12CC[C@H](O)CC1=CC[C@@H]1[C@@H]2CC[C@]2(C)C(=O)CC[C@@H]12 | inactive | 1.37 µM (active) and 19.3 µM (active) | 386 nM (active) and 473 nM (active) |  |  | 48.6 µM (active) and 27.3 µM (active) | inactive |  | inactive | inactive | inactive | inactive |  | inactive | inactive | inactive | inactive |  |  | 
16 | ClCCOCCCl | inactive | inactive | inactive | inactive |  | inactive | inactive |  | inactive | inactive | inactive | inactive | inactive | inactive | inactive | inactive | inactive | inactive | inactive | 
